In this test the target is T1, VCPIP1 (UniProt Q96JH7).
T1 sequence (whole entry): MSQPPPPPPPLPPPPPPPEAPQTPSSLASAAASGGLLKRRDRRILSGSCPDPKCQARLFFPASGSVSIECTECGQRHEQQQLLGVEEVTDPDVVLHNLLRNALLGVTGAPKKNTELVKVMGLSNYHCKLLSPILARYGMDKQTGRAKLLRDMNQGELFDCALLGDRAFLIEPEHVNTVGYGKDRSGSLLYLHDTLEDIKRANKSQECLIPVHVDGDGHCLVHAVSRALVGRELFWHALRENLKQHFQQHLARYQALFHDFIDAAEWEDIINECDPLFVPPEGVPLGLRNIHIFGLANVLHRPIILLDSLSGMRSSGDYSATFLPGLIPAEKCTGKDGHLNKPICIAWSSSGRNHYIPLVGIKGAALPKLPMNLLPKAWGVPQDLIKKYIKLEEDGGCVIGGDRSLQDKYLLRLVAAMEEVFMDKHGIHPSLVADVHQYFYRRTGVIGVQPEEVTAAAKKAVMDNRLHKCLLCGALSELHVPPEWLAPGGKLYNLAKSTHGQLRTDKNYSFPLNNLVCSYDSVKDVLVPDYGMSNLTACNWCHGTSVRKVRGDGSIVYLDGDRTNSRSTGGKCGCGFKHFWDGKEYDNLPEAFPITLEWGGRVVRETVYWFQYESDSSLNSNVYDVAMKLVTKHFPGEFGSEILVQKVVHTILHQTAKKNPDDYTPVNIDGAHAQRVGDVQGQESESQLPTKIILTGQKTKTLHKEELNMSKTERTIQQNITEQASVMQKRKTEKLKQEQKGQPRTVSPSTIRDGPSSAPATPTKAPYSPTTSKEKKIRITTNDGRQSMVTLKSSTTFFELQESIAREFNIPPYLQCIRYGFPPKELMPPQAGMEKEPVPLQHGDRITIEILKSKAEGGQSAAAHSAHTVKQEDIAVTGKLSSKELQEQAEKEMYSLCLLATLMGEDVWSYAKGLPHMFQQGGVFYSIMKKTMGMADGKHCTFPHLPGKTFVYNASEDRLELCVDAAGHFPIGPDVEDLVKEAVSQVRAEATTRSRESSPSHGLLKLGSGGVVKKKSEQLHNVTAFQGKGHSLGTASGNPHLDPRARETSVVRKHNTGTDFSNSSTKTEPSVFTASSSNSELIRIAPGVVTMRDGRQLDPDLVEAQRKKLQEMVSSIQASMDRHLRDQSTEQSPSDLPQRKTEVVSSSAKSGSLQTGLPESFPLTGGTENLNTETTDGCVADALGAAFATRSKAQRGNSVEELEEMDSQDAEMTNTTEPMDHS
Briefly: log2 ratio of Biotin-Ahx-Ub-VS probe labelling (fragment/DMSO); higher = less target engagement (more negative = stronger competition), active = hit call of the paper (q ≤ 0.05, log2 ratio ≤ -1). Conditions: compound concentration: 200 uM; treatment time: 3 h. The method, then: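 Competitive ABPP in HEK293T cell lysate. Lysates were treated with each chloroacetamide fragment at 200 µM for 3 h, then with Biotin-Ahx-Ub-VS (0.5 µM, 1 h), NeutrAvidin-enriched and analysed by diaPASEF LC-MS/MS. Protein LFQ was median-normalised; average log2 ratio is fragment/DMSO from an unpaired t-test (n=3 treated, n=44 DMSO). Hits: q ≤ 0.05, log2 ratio ≤ -1, unique peptides ≥ 2.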
With `Cc1ccc(C)c(Oc2ccc(CNC(=O)CCl)cn2)c1.Cl`, the “log2 ratio of Biotin-Ahx-Ub-VS probe labelling” value (“log2 ratio” for short) was -1.8 (active).

With `O=C(CCl)Nc1ccc(F)cc1F`, the “log2 ratio” value was -0.736 (inactive).

Take `O=C(CCl)Nc1ccc(Cl)c(F)c1`: the “log2 ratio” value was -1.86 (active).

As to `Cl.O=C(CCl)NCCc1ncc(F)cc1F`, the “log2 ratio” value is -1.69 (active).

Take `COCC1C=CCCN1C(=O)CCl` (stereo not given): the “log2 ratio” value was -0.426 (inactive).

`O=C(CCl)NCc1cccc(F)c1`: the “log2 ratio” value is -1.16 (active).

With `CC(NC(=O)CCl)c1cnn(C2CC2)c1` (stereo not given), the “log2 ratio” value was -1.15 (active).

As to `O=C(CCl)N1CCCCCC1c1ncon1` (stereo not given), the “log2 ratio” value is -0.233 (inactive).

Take `CCC(NC(=O)CCl)c1ccc(Cl)cc1` (stereo not given): the “log2 ratio” value is -0.836 (inactive).

In the case of `COc1ccc(CN(C)C(=O)CCl)cc1`, the “log2 ratio” value was -1.54 (active).

As for `O=C(CCl)N1CCC(c2noc3cc(F)ccc23)CC1`, the “log2 ratio” value is -2.98 (active).

As for `Cc1cnc2[nH]cc(CCNC(=O)CCl)c2c1`, the “log2 ratio” value was -1.05 (active).

Take `Cc1ccc(CC(NC(=O)CCl)c2ccccn2)cc1.Cl` (stereo not given): the “log2 ratio” value was -1.64 (active).

As for `Cc1n[nH]c(=O)c2c(NC(=O)CCl)oc(C)c12`, the “log2 ratio” value is -0.15 (inactive).

As to `O=C(CCl)N1CCC(S(=O)(=O)c2ccc(F)cc2)CC1`, the “log2 ratio” value is -0.527 (inactive).

As to `Cl.Cn1ncc2c1CC(NC(=O)CCl)CC2` (stereo not given), the “log2 ratio” value was -0.665 (inactive).

With `Cc1nc(CNC(=O)CCl)c2ccccn12.Cl`, the “log2 ratio” value is -0.406 (inactive).

With `CC(NC(=O)CCl)c1ccc2[nH]ncc2c1` (stereo not given), the “log2 ratio” value was -2.26 (active).

As to `O=C(CCl)N1CCOC2(CCC2)C1`, the “log2 ratio” value was -0.0688 (inactive).

Regarding `Cl.O=C(CCl)N1CCn2cncc2C1`, the “log2 ratio” value is -0.196 (inactive).

As to `Cc1ncc2c(n1)CCN(C(=O)CCl)C2`, the “log2 ratio” value was 0.323 (inactive).

Turning to `CS(=O)(=O)c1ccc(CNC(=O)CCl)cc1`, the “log2 ratio” value was -1.22 (active).

Take `Cc1ccc(CC(CO)CNC(=O)CCl)cc1` (stereo not given): the “log2 ratio” value is -2.23 (active).

Turning to `C[C@@H](NC(=O)CCl)c1cccc(C#N)c1`, the “log2 ratio” value is -0.466 (inactive).

Regarding `O=C(CN1CCN(C(=O)CCl)CC1)Nc1cccc(F)c1`, the “log2 ratio” value is -0.698 (inactive).

With `O=C(CCl)N1CCC(=C(F)CO)C1`, the “log2 ratio” value was -0.129 (inactive).

As for `Cc1cccn2cc(CCNC(=O)CCl)nc12.Cl`, the “log2 ratio” value was -1.07 (active).

Regarding `COc1ccc(-c2csc(NC(=O)CCl)n2)cc1`, the “log2 ratio” value is -1.46 (active).

With `O=C(CCl)Nc1ccc2c(c1)OC(F)(F)O2`, the “log2 ratio” value was -1.43 (active).

For the compound `O=C(CCl)NCC(=O)N1CCCC1`, the “log2 ratio” value was -0.323 (inactive).

On to `CN(C)C(=O)c1ccc(NC(=O)CCl)cc1`, for which the “log2 ratio” value was -0.601 (inactive).

For the compound `O=C(CCl)N1CCN(C(=O)N2CCCCC2)CC1`, the “log2 ratio” value is -0.906 (inactive).

With `COc1ccccc1C(C)NC(=O)CCl` (stereo not given), the “log2 ratio” value was -0.998 (inactive).

Regarding `O=C(CCl)NCc1noc(C2CC2)n1`, the “log2 ratio” value is -0.61 (inactive).

Regarding `COc1ccc(C2CCCN2C(=O)CCl)c(OC)c1` (stereo not given), the “log2 ratio” value was -0.545 (inactive).

In the case of `O=C(CCl)N(Cc1ccsc1)C1CC1`, the “log2 ratio” value was -0.642 (inactive).

As to `O=C(CCl)N(C1=CCCCC1)C1CC1`, the “log2 ratio” value is -0.286 (inactive).

In the case of `O=C(CCl)N[C@H]1CCS(=O)(=O)c2ccccc21`, the “log2 ratio” value was -0.862 (inactive).

In the case of `Cl.O=C(CCl)N1CCc2ncncc2C1`, the “log2 ratio” value is -0.0226 (inactive).

With `CC(c1ccccc1)N(C)C(=O)CCl` (stereo not given), the “log2 ratio” value is -0.328 (inactive).

For the origin of these results see the supplement of paper PMC11732987, “Enantioselective OTUD7B fragment discovery through chemoproteomics screening and high-throughput optimisation” (Communications Chemistry, 2025).
